Molecules are shown by their SMILES. Results filed as inconclusive are left out. Active and inactive are the calls of the source. Unless noted, calls come from the whole dose curve; as a rule, active = well fitted curve in the direction sought with a large enough effect; inconclusive = small, poorly fitted or top-dose-only effect, or another doubt; inactive = no such curve, though single readings can be large; an effect the other way counts as inactive or inconclusive.

Test [1] has as its target Nuclear receptor subfamily 1 group I member 3 (Homo sapiens) (UniProt Q14994). Kind of test: Primary qHTS for antagonist of constitutive androstane receptor (CAR) against the NCATS DSHEA and TCM libraries (AID 1794836).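 Note: HepG2 cells stably expressing hCAR with CYP2B6 luciferase reporter stimulated by CITCO.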 An excerpt:
(§1) Assay Development and Screening Technology Laboratory (ADST)
(§2) National Center for Advancing Translational Sciences (NCATS), Rockville, MD
(§3) National Institute of Health (NIH), Bethesda, Maryland
(§4) Dietary Supplements and Natural Products have minor oversight of their safety and efficacy. We assembled a collection of Dietary Supplements and Natural Products (DSNP) as well as Traditional Chinese Medicinal (TCM) Plant extracts, which were screened against an in vitro panel of assays, including a liver cytochrome p450 enzyme panel, CAR/PXR signaling pathways, and P-gp transporter assays, to assess their activity. This pipeline facilitated the interrogation of Natural Product-Drug Interaction (NaPDI) through prominent metabolizing pathways. In addition, we compared the activity profiles of the DSNP/TCM substances with those of an approved drug collection. Many of the approved drugs have well-annotated mechanisms of action (MOA) while the MOAs for most of the DSNP and TCM samples remain unknown. Based on the premise that compounds with similar activity profiles tend to share similar targets or MOA, we clustered the library activity profiles to identify overlap with the NCATS Pharmaceutical Collection to predict the MOAs of the DSNP/TCM substances. Overall, we highlight four significant bioactivity profiles (measured by p-values) as examples of this prediction.
To this end, we profiled both collections for potential CAR and/or PXR activity, employing a previously published 1536-well qHTS assay.
PROTOCOL TABLE (as described by Inglese J, Shamu CE and Guy RK. 2007)
SEQUENCE No. (e.g., 1, 2, 3, etc.); […] (e.g., Cells, Incubation, Reagent, etc.); VALUE; DESCRIPTION.
1; Cells; 4 uL; 1536-well white Greiner assay plate.
2; Incubation; 5 hours; 37C, 95% humidity, 5% CO2.
3; Compounds; 23 nL; Kalypsis pin tool (Wako USA) equipped with 1536-well pin head to transfer to the assay plates.
4; Reagent; 1 uL; 48 uM CITCO (final concentration).
5; Incubation; 24 hours; 37C, 5% CO2.
6; Detection Reagent 1; 1 uL; CellTiter-Fluor (Promega).
7; Incubation; 1 hour; 37C, 5% CO2.
8; Detector 1; Fluorescence intensity; ViewLux plate reader (excitation 405 nm, emission 540 nm).
9; Detection Reagent 2; 4 uL; ONE-Glo Luciferase reagent (Promega).
10; Incubation; 30 min; room temperature.
11; Detector 2; Luminescence intensity; ViewLux.
NOTES (numbers refer to Sequence numbers above)
1. 4 uL of HepG2-CYP2B6-hCAR cells at 6.25 x 10^5 cells/mL (2,500 cells/well) were dispensed using a Multidrop Combi dispenser in tissue culture-treated 1536-well white assay plates (Greiner Bio-One) in the same culture media, without geneticin and blasticidin included.
2. Plates were incubated for 5 hours at 37C, 95% humidity, and 5% CO2 to allow for cell attachment.
3. Compounds (final concentrations of most substances ranged from 15.6 nM to 31.9 uM), positive control (for antagonist mode: PK11195 with a final concentration range 2.8 nM to 92 uM), and toxicity control tetraoctyl ammonium bromide (final concentration of 92 uM) were transferred (23 nL) via pintool (Wako Automation).
4. After compound transfer, plates were dispensed with 1 uL of the known hCAR agonist 6-(4-Chlorophenyl)imidazo[2,1-b][1,3]thiazole-5-carbaldehyde O-(3,4-dichlorobenzyl)oxime (CITCO, final concentration of 48 uM) in the antagonist mode using a BioRAPTR FRDTM.
6. 1 uL of CellTiter-Fluor (Promega, Madison, Wisconsin) was added using a BioRAPTR FRDTM.
8. Fluorescence intensity (Ex/Em = 405 nm/540 nm) is obtained using the ViewLux plate reader to determine cell viability.
9. 4 uL of ONE-Glo Luciferase reagent (Promega) was added to each well using the BioRAPTR FRDTM,
10. Luminescence intensity is read using the ViewLux detector.

For test [2], the target named is Catechol O-methyltransferase (Homo sapiens) (UniProt P21964). Put plainly: Confirmatory Screen for Target Class Profiling of Small Molecule Inhibitors of Methyltransferases (AID 1745852; calls by dose curve; note: potency is the fitted concentration of half-maximal effect; for activity change, negative = inhibition: % is set by controls: 0 for no effect and ±100 for the full control effect). As to conditions: MTase-Glo luminescence, SAH detection, recombinant enzyme; measured here: COMT max response; stronger effect = lower value.
Sequence of Catechol O-methyltransferase (Homo sapiens) (P21964 whole entry, looked up): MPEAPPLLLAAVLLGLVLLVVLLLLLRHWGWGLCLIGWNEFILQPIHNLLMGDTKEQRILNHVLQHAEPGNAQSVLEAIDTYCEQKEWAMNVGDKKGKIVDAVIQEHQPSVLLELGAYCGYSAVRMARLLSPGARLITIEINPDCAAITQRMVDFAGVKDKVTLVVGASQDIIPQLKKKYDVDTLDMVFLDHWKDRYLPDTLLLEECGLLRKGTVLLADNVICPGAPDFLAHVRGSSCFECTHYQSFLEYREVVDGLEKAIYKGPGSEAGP
For test [3], the target named is Guanidinoacetate N-methyltransferase (Homo sapiens) (UniProt Q14353). Described as above. As to conditions: MTase-Glo luminescence, SAH detection, recombinant enzyme; activity change, negative = inhibition: at 57.3 µM (top of the series).
For test [4], the target named is Nicotinamide N-methyltransferase (Homo sapiens) (UniProt P40261). Described as above. As to conditions: MTase-Glo luminescence, SAH detection, recombinant enzyme; measured here: NNMT max response; stronger effect = lower value.
Sequence of Nicotinamide N-methyltransferase (Homo sapiens) (P40261 whole entry, looked up): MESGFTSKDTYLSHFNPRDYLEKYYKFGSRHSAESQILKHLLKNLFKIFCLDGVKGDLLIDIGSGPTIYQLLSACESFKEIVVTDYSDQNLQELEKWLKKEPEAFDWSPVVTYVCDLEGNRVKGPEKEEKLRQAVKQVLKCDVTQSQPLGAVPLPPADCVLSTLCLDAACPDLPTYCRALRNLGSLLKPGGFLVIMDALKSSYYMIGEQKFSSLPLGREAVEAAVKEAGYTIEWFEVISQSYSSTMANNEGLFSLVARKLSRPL
In test [5] the target is Phenylethanolamine N-methyltransferase (Homo sapiens) (UniProt P11086). The description is as above. The note with it: MTase-Glo luminescence, SAH detection, recombinant enzyme; measured here: PNMT max response; stronger effect = lower value.
Sequence of Phenylethanolamine N-methyltransferase (Homo sapiens) (P11086 whole entry, looked up): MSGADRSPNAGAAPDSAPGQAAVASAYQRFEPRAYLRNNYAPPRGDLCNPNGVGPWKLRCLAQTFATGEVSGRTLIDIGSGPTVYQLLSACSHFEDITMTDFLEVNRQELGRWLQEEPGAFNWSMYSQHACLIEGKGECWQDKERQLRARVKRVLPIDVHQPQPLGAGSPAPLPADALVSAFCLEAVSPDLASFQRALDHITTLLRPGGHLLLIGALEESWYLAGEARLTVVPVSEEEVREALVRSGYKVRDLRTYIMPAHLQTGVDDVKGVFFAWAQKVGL
The target in test [6] is Rap guanine nucleotide exchange factor 4 (Homo sapiens) (UniProt Q8WZA2). Put plainly: Confirmatory qHTS for antagonist of cAMP-regulated guanine nucleotide exchange factor 4 (EPAC2) (AID 1645885). For activity change, negative = inhibition: % is set by controls: 0 for no effect and ±100 for the full control effect. Note: nearly all actives have a fitted effect of over 25% in size. Note: potency is the fitted concentration of half-maximal effect.
Sequence of Rap guanine nucleotide exchange factor 4 (Homo sapiens) (Q8WZA2 whole entry, looked up): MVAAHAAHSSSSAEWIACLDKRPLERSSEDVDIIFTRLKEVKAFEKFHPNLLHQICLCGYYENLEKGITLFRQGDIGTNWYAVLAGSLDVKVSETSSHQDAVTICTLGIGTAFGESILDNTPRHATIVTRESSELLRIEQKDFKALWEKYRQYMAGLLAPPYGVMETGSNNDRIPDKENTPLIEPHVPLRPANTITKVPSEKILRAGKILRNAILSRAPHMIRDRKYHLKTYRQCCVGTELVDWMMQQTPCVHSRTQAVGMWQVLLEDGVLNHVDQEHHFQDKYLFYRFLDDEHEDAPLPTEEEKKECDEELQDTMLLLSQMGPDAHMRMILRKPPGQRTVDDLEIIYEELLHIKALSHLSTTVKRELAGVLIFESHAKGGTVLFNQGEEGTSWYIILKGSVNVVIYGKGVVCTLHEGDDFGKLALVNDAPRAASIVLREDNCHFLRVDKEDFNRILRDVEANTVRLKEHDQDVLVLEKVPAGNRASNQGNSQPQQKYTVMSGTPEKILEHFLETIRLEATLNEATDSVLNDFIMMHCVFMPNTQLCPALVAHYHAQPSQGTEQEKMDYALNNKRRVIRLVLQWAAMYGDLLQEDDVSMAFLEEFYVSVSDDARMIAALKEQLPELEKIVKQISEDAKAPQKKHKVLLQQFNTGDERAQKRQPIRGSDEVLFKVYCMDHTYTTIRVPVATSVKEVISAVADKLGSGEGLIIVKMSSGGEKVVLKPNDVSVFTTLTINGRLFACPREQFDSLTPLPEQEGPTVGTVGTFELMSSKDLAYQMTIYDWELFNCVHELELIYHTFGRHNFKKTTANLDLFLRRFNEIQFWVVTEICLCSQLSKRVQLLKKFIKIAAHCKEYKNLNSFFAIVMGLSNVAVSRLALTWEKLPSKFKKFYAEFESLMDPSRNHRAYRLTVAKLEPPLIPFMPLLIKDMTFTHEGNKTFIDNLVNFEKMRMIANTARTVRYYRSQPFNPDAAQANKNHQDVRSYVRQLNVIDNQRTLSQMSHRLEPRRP
A short description of test [7]: NCATS anti-infectives library activity on HEK293 viability as a counter-qHTS vs the C. elegans viability qHTS (AID 1745854). Note: % is set by controls: 0 for no effect and ±100 for the full control effect. In outline:
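HEK293 cells, 1500 per well, exposed 24 hr at 37C in 5% CO2 to compounds in a 1:5 titration, up to 41.7 uM final. Viability read as CellTiter-Glo luminescence after 10 min at room temperature.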

Test [8] is described as follows: Viability counterscreen for antagonist of constitutive androstane receptor (CAR) against the NCATS DSHEA and TCM libraries (AID 1794837).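 Note: compound exposure lasted 24 h before viability reading; 0% is about no effect.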 In outline: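 HepG2-CYP2B6-hCAR cells (2,500/well) were allowed to attach for 5 h, then exposed to compounds with 48 uM CITCO for 24 h at 37C. Viability was read by CellTiter-Fluor fluorescence after 1 h.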
(The purpose of a counterscreen is to sort out artefacts and off-target activity.)

The nature of test [9]: Viability counterscreen for agonist of constitutive androstane receptor (CAR) against the NCATS DSHEA and TCM libraries (AID 1794838).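 Note: HepG2 cells with CYP2B6 reporter and hCAR plus 0.75 µM PK11195 antagonist; 0% is about no effect.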
From the text: as §1, §2, §3
as §4, with “Many of the approved drugs have well-annotated mechanisms of action (MOA) while the MOAs for most of the DSNP and TCM samples remain unknown. Based on the premise that compounds with similar activity profiles tend to share similar targets or MOA, we clustered the library activity profiles to identify overlap with the NCATS Pharmaceutical Collection to predict the MOAs of the DSNP/TCM substances.” left out, “prediction. […]” for “prediction.”
(§5) 8; Detector 1; Fluorescence intensity; ViewLux plate reader (excitation 405 nm, emission 540 nm). […]
(§6) 11; Detector 2; Luminescence intensity; ViewLux. […]
(§7) 8. Fluorescence intensity (Ex/Em = 405 nm/540 nm) is obtained using the ViewLux plate reader to determine cell viability. […]
(§8) 10. Luminescence intensity is read using the ViewLux detector. […]

The target of test [10] is Nuclear receptor subfamily 1 group I member 3 (Homo sapiens) (UniProt Q14994). Kind of test: Primary qHTS for agonist of constitutive androstane receptor (CAR) against the NCATS DSHEA and TCM libraries (AID 1794839).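 Note: HepG2 cells expressing human CAR with a CYP2B6 reporter plus PK11195 antagonist; luciferase reporter luminescence read with ONE-Glo; 0% is about no effect.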
Sequence of Nuclear receptor subfamily 1 group I member 3 (Homo sapiens) (Q14994 whole entry, looked up): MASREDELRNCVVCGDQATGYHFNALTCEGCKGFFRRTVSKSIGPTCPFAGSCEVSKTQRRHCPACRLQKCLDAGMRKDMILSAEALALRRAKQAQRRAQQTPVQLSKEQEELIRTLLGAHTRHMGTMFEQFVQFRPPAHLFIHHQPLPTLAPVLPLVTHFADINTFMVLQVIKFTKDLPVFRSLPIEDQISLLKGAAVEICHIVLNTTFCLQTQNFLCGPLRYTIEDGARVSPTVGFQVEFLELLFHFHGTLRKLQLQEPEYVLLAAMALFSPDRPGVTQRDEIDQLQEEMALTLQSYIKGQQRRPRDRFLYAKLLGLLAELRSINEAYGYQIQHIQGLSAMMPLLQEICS
From the text: as §2, §3
as §4, with “Based on the premise that compounds with similar activity profiles tend to share similar targets or MOA, we clustered the library activity profiles to identify overlap with the NCATS Pharmaceutical Collection to predict the MOAs of the DSNP/TCM substances.” left out, “prediction. […]” for “prediction.”
as §5, §6, §7, §8

Turning to `Oc1ccc(/C=C/c2cc(O)cc(O)c2)cc1`, the outcome in [1] was “inactive”.
On the same count and under the same terms, for `C/C=C/c1ccc(OC)cc1` the value was “inactive”; for `Nc1nc2ncc(CNc3ccc(C(=O)N[C@@H](CCC(=O)O)C(=O)O)cc3)nc2c(=O)[nH]1`, “inactive”.
In the case of `Cc1nnc2n1-c1sc(CCc3ccc(CC(C)C)cc3)cc1C(c1ccccc1Cl)=NC2C` (configuration not stated), the activity in test [2] was -12.7%; in test [4], -36.8%; in test [5], -8.97%. Also, the Potency in test [3] is 48.2 µM (active).
Regarding `OC[C@H]1O[C@@H](OCCc2ccc(O)cc2)[C@H](O)[C@@H](O)[C@H]1O`, the outcome in test [1] is “inactive”.
For `C[C@H](N)[C@H](O)c1ccc(O)c(O)c1`, the Potency entry in test [6] was “inactive”.
As for `C[C@@H]1CC[C@H]2[C@@H](C)C(=O)O[C@@H]3O[C@@]4(C)CC[C@@H]1[C@]32OO4`, the outcome in test [7] is “inactive”.
With `COc1ccc2cc3[n+](cc2c1OC)CCc1cc2c(cc1-3)OCO2`, in test [1], the outcome is “inactive”.
Regarding `C[C@]12CC[C@H](O)CC1=CC[C@@H]1[C@@H]2CC[C@]2(C)C(=O)CC[C@@H]12`, the outcome in [1], in [8], in test [9] and in test [10] was “inactive” in each case.
Turning to `Clc1ccc(CSC(Cn2ccnc2)c2ccc(Cl)cc2Cl)cc1` (configuration not stated), in test [6], the Potency was 22.1 µM (active).
With `C=CCN1CC[C@]23CCCC[C@H]2[C@H]1Cc1ccc(O)cc13`, the figures for the activity in test [2], in test [4] and in [5] were 0.434%, -15.3% and 2.6%, respectively. Besides, the activity change, negative = inhibition in test [3] was 3.29%.
On to `O=C1O[C@H]([C@@H](O)CO)C(O)=C1O`, for which the outcome in [1] was “inactive”.
With `Cn1c(=O)c2c(ncn2C)n(C)c1=O`, the outcome in [1] is “inactive”.
